These results are taken from PubChem BioAssay (NCATS).

The source made the active and inactive calls. The rule behind the calls is not given here.
Potency is the fitted concentration of half-maximal effect.

This assay relates to HIV-1 nucleocapsid protein NCp7 (binding to TG oligonucleotide). Nature of the assay: HIV Nucleocapsid (AID 346).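 Note: potency is for inhibitors that block NC binding and lower polarization.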 The settings on record: HIV-1 NC / fluorescein-TGTGTGTG probe, fluorescence polarization. As for the experimental part:
NCGC Assay Overview: HIV-1 nucleocapsid protein (HIV-1 NC) is a small (6.5 kDa) basic zinc-finger protein which participates in packaging of viral genomic RNA. The spacing and metal-chelating residues (3 Cys, 1 His) of the Cys-X2-Cys-X4-His-X4-Cys Zn fingers are conserved among all known retroviruses (J. Med. Chem. 1998, 41, 1371-1381). HIV-1 NC was assayed for its binding to the consensus sequence single-stranded 5'-TGTGTGTG. […] High salt was included to increase the stringency of binding and inhibitor screen. Reducing agents and zinc were present to stabilize the nucleocapsid zinc-finger protein.
NCGC Assay Protocol Summary: Buffer. Hepes pH 7.5, 250mM NaCl, 1uM ZnCl2. 0.004% polyethylene glycol 20000. TCEP (100 uM) and 2-Mercaptoethanol (5 mM), added fresh the day of the experiment. Reagents/Controls. 10 nM TG4xF only in columns 3 and 4 as negative control. 10 nM TG4xF/100 nM HIV-1 NC in columns 1, 2, 5-48. Titration of control compound NSC-13778 (from 20 mM, then 1:2) pin-transferred to column 2. Assay Steps. Two uL of reagents were dispensed to 1536-well Kalypsys black plates. The plates were centrifuged for 1 min at 1000 rpm. Compounds and controls (20 nL) were transferred via Kalypsys PinTool. The plates were incubated for 1 hr at room temperature, and then read on ViewLux (Perkin-Elmer). High-throughput CCD imager using fluorescein polarization filter set and 45 seconds exposure time.
For the compound `O=C(c1csnn1)N1CCC2(CC1)CCN(c1ccccc1)CC2`, the Potency is > 20 µM (inactive). Take `COc1ccccc1CN1CC[C@@]2(CCCN(C(=O)c3cnccn3)C2)C1`: the Potency is > 20 µM (inactive). In the case of `c1cncc(CNc2ccnc(-c3ccc4c(c3)OCO4)n2)c1`, the Potency is > 20 µM (inactive). As to `COCCn1c(=O)c(-c2cn(C)c3ccccc23)nc2cnc(Oc3ccc(OC)cc3)nc21`, the Potency was > 20 µM (inactive). Take `Clc1ccccc1-c1cc(NCc2ccccc2)ncn1`: the Potency was > 20 µM (inactive). Turning to `O=C(c1cccc(F)c1)N1CCC[C@@]2(CCN(C(c3ccccc3)c3ccccc3)C2)C1`, the Potency is > 20 µM (inactive).

Turning to `Cc1nc2cnc(Oc3cccc(Cl)c3)nc2n(CCc2ccccc2)c1=O`, the Potency is > 20 µM (inactive). On to `CN(Cc1ccco1)c1ncnc2ccc(-c3cccnc3)cc12`, for which the Potency is > 20 µM (inactive). Consider `COc1cccc(Cn2c(=O)cnc3cnc(N4CCN(C)CC4)nc32)c1`, for which the Potency is > 20 µM (inactive). For `CN(C)Cc1ccccc1-c1cncnc1NCc1cccs1` the value was > 20 µM (inactive). To `CN(C)c1ncnc2ccc(-c3cccc(NS(C)(=O)=O)c3)cc12` belongs > 20 µM (inactive). For `Cn1cc(-c2nc3cnc(N4CCNCC4)nc3n(C3CC3)c2=O)c2ccccc21` the value was > 20 µM (inactive); for `CN(C)c1ncc2nc(-c3ccc(F)cc3)c(=O)n(CCC#N)c2n1`, > 4 µM (inactive).

Turning to `O=S(=O)(c1ccccc1)N1CCC2(CCN(Cc3nccs3)CC2)CC1`, the Potency is > 20 µM (inactive). Turning to `N#Cc1cccc(NC(=O)N2CC3(CCN(C(=O)c4cccc(F)c4)CC3)C2)c1`, the Potency is > 20 µM (inactive). To `COc1ccccc1CNc1ccnc(-c2cccc(NS(C)(=O)=O)c2)n1` belongs > 20 µM (inactive); to `CC(C)NC(=O)N1CCC2(CC1)CCN(C(=O)c1cccc(F)c1)CC2`, > 20 µM (inactive); to `O=c1c(-c2cccs2)nc2cnc(N3CCNCC3)nc2n1C1CC1`, > 20 µM (inactive).

For `Cc1ccccc1-c1ccc2ncnc(NCCN3CCOCC3)c2c1`, the Potency was > 20 µM (inactive). For the compound `CC(=O)N1CCC2(CC1)CN(c1ccncc1)C2`, the Potency was > 20 µM (inactive).

On to `CCNc1ncc2nc(-c3ccccc3)c(=O)n(CCOC)c2n1`, for which the Potency was > 20 µM (inactive).

With `COC(=O)N1CCC2(CCCN(c3ccncc3)C2)CC1`, the Potency is > 20 µM (inactive). In the case of `CN(Cc1ccco1)c1ncncc1-c1cccnc1`, the Potency is > 20 µM (inactive). To `Cc1noc(C)c1C(=O)N1CCC[C@@]2(CCN(Cc3ccc(C#N)cc3)C2)C1` belongs > 20 µM (inactive); to `CCNc1ncc2nc(-c3cn(C)c4ccccc34)c(=O)n(-c3ccc(OC)cc3)c2n1`, 3.86 µM (active). On to `COCCn1c(=O)c(CCc2ccccc2)nc2cnc(N(C)C)nc21`, for which the Potency is > 20 µM (inactive).

Turning to `CCNc1ncc2nc(-c3ccc(OC)cc3)c(=O)n(Cc3ccc(F)cc3)c2n1`, the Potency is > 20 µM (inactive).

Regarding `N#Cc1ccc(CN2CCC3(CC2)CCN(S(=O)(=O)c2ccccc2)CC3)cc1`, the Potency was > 20 µM (inactive). Consider `O=c1c(CCc2ccccc2)nc2cncnc2n1Cc1ccc(F)cc1`, for which the Potency is > 20 µM (inactive). For `COc1cccc(Nc2ncc3nc(-c4cn(C)c5ccccc45)c(=O)n(CCC#N)c3n2)c1` the value was > 20 µM (inactive); for `COc1ncc2nc(-c3cccc(C#N)c3)c(=O)n(CCC#N)c2n1`, > 20 µM (inactive). For `CN1CCCC2(CCN(C(=O)c3cccn3C)CC2)C1` the value was > 20 µM (inactive); for `Cc1noc(C)c1-c1cc(NCc2ccccc2)ncn1`, > 20 µM (inactive).

With `COc1ccc(-c2nc3cnc(N4CCNCC4)nc3n(C3CC3)c2=O)cc1`, the Potency is > 20 µM (inactive). With `Cc1cccc(CNc2cc(-c3cccnc3)ncn2)c1`, the Potency is > 20 µM (inactive). `Cc1ccccc1-c1nc(NC2CCNCC2)c2ccccc2n1`: the Potency is > 20 µM (inactive). Consider `CN1CCC2(CC1)CCN(S(=O)(=O)c1ccccc1)CC2`, for which the Potency is > 20 µM (inactive). In the case of `COc1ccc(-c2nc3cnc(N4CCN(C)CC4)nc3n(-c3ccc(OC)cc3)c2=O)cc1`, the Potency was > 20 µM (inactive). For `Cc1noc(C)c1-c1cc(N(C)C)ncn1`, the Potency was > 20 µM (inactive). With `COc1cccc(-c2cncnc2NCc2ccc(OC)cc2OC)c1`, the Potency was > 20 µM (inactive).
